# Assay results as given in PubChem BioAssay AID1159580 (chemical genetic matrix, 2015).
# Among all 5,500 compounds or so, about 2,000 (36%) were called active. Roughly 18% stayed inconclusive and do not appear here. This is one part of the list. A number with no mark means an inactive call. Cut-off read from the data, not from the text of the source: active = normalized growth mostly below about 0.91 (no sharp cut-off); inconclusive = no clear call, values can overlap the other calls; inactive = mostly above about 0.92.
# Assay: chemical genetic growth profiling, strain panel (AID 1159580);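 note: tested at 20 µM; growth read once vehicle control cultures reached saturation at 30 °C; 1 = growth at the plate median or of vehicle wells; lower values mean less growth of the strain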
# Conditions: growth OD
smiles,measurement,setting,value
COc1ccc2c(c1)OC[C@@H](Cc1ccc(OC)c(OC)c1)[C@@H]2O,normalized growth,"S. cerevisiae deletion strains, locus YJR075W, strain HOC1, active compounds read low",0.951
same,normalized growth,"S. cerevisiae deletion strains, locus YKL009W, strain mrt4, active compounds read low",0.985
same,normalized growth,"S. cerevisiae deletion strains, locus YKL068W, active compounds read low",0.988
same,normalized growth,"S. cerevisiae deletion strains, locus YKL085W, strain MDH1 (second series), active compounds read low",0.956
same,normalized growth,"S. cerevisiae deletion strains, locus YKL085W, strain MDH1, active compounds read low",0.956
same,normalized growth,"S. cerevisiae deletion strains, locus YKL160W, strain elf1, active compounds read low",1
same,normalized growth,"S. cerevisiae deletion strains, locus YKL190W, strain CNB1, active compounds read low",1
same,normalized growth,"S. cerevisiae deletion strains, locus YKR001C, strain vps1, active compounds read low",0.892 (active)
same,normalized growth,"S. cerevisiae deletion strains, locus YKR026C, strain gcn3, active compounds read low",0.992
same,normalized growth,"S. cerevisiae deletion strains, locus YKR091W, strain srl3, active compounds read low",0.988
same,normalized growth,"S. cerevisiae deletion strains, locus YLL001W, strain dnm1, active compounds read low",0.99
same,normalized growth,"S. cerevisiae deletion strains, locus YLL026W, active compounds read low",0.995
same,normalized growth,"S. cerevisiae deletion strains, locus YLL041C, strain sdh2, active compounds read low",0.989
same,normalized growth,"S. cerevisiae deletion strains, locus YLR027C, strain aat2, active compounds read low",0.989
same,normalized growth,"S. cerevisiae deletion strains, locus YLR039C, strain RIC1, active compounds read low",0.749
same,normalized growth,"S. cerevisiae deletion strains, locus YLR058C, strain SHM2, active compounds read low",0.997
same,normalized growth,"S. cerevisiae deletion strains, locus YLR102C, strain apc9, active compounds read low",0.987
same,normalized growth,"S. cerevisiae deletion strains, locus YLR113W, strain HOG1, active compounds read low",0.875
same,normalized growth,"S. cerevisiae deletion strains, locus YLR221C, strain rsa3, active compounds read low",1.01
same,normalized growth,"S. cerevisiae deletion strains, locus YLR258W, strain gsy2, active compounds read low",0.979
same,normalized growth,"S. cerevisiae deletion strains, locus YLR262C, strain YPT6 (second series), active compounds read low",0.831 (active)
same,normalized growth,"S. cerevisiae deletion strains, locus YLR262C, strain YPT6, active compounds read low",0.805
same,normalized growth,"S. cerevisiae deletion strains, locus YLR268W, strain sec22, active compounds read low",0.999
same,normalized growth,"S. cerevisiae deletion strains, locus YLR320W, strain mms22, active compounds read low",0.971
same,normalized growth,"S. cerevisiae deletion strains, locus YLR330W, strain CHS5, active compounds read low",0.993
same,normalized growth,"S. cerevisiae deletion strains, locus YLR342W, strain FKS1 (second series), active compounds read low",0.958
same,normalized growth,"S. cerevisiae deletion strains, locus YLR342W, strain FKS1, active compounds read low",0.973
same,normalized growth,"S. cerevisiae deletion strains, locus YLR357W, strain rsc2, active compounds read low",0.998
same,normalized growth,"S. cerevisiae deletion strains, locus YLR370C, strain arc18, active compounds read low",1
same,normalized growth,"S. cerevisiae deletion strains, locus YLR371W, strain rom2, active compounds read low",0.985
same,normalized growth,"S. cerevisiae deletion strains, locus YLR384C, strain iki3, active compounds read low",0.982
same,normalized growth,"S. cerevisiae deletion strains, locus YLR418C, strain cdc73, active compounds read low",1.01
same,normalized growth,"S. cerevisiae deletion strains, locus YML016C, strain PPZ1, active compounds read low",1
same,normalized growth,"S. cerevisiae deletion strains, locus YML032C, strain rad52, active compounds read low",0.981
same,normalized growth,"S. cerevisiae deletion strains, locus YML120C, strain ndi1, active compounds read low",0.986
same,normalized growth,"S. cerevisiae deletion strains, locus YML124C, strain tub3, active compounds read low",0.988
same,normalized growth,"S. cerevisiae deletion strains, locus YMR058W, strain fet3, active compounds read low",1.01
same,normalized growth,"S. cerevisiae deletion strains, locus YMR078C, strain ctf18, active compounds read low",0.986
same,normalized growth,"S. cerevisiae deletion strains, locus YMR125W, strain sto1, active compounds read low",1.01
same,normalized growth,"S. cerevisiae deletion strains, locus YMR129W, active compounds read low",0.985
same,normalized growth,"S. cerevisiae deletion strains, locus YMR205C, strain PFK2, active compounds read low",0.955
same,normalized growth,"S. cerevisiae deletion strains, locus YMR223W, strain ubp8, active compounds read low",0.987
same,normalized growth,"S. cerevisiae deletion strains, locus YMR231W, strain pep5, active compounds read low",0.987
same,normalized growth,"S. cerevisiae deletion strains, locus YMR263W, strain SAP30, active compounds read low",1.01
same,normalized growth,"S. cerevisiae deletion strains, locus YMR307W, strain GAS1, active compounds read low",0.945
same,normalized growth,"S. cerevisiae deletion strains, locus YNL067W, strain RPL9B, active compounds read low",1.01
same,normalized growth,"S. cerevisiae deletion strains, locus YNL071W, strain lat1, active compounds read low",0.994
same,normalized growth,"S. cerevisiae deletion strains, locus YNL128W, strain TEP1, active compounds read low",1.01
same,normalized growth,"S. cerevisiae deletion strains, locus YNL153C, strain GIM3, active compounds read low",1.01
same,normalized growth,"S. cerevisiae deletion strains, locus YNL183C, strain NPR1, active compounds read low",0.933
same,normalized growth,"S. cerevisiae deletion strains, locus YNL209W, strain ssb2, active compounds read low",1.01
same,normalized growth,"S. cerevisiae deletion strains, locus YNL233W, strain BNI4, active compounds read low",0.978
same,normalized growth,"S. cerevisiae deletion strains, locus YNL248C, strain rpa49, active compounds read low",1.01
same,normalized growth,"S. cerevisiae deletion strains, locus YNL250W, strain rad50, active compounds read low",1
same,normalized growth,"S. cerevisiae deletion strains, locus YNL271C, strain bni1, active compounds read low",0.992
same,normalized growth,"S. cerevisiae deletion strains, locus YNL298W, strain CLA4, active compounds read low",0.992
same,normalized growth,"S. cerevisiae deletion strains, locus YNL307C, strain MCK1, active compounds read low",0.953
same,normalized growth,"S. cerevisiae deletion strains, locus YNL322C, strain KRE1 (second series), active compounds read low",0.967
same,normalized growth,"S. cerevisiae deletion strains, locus YNL322C, strain KRE1, active compounds read low",0.999
same,normalized growth,"S. cerevisiae deletion strains, locus YNR049C, strain mso1, active compounds read low",0.99
same,normalized growth,"S. cerevisiae deletion strains, locus YNR052C, strain pop2, active compounds read low",0.977
same,normalized growth,"S. cerevisiae deletion strains, locus YOL006C, strain TOP1, active compounds read low",0.993
same,normalized growth,"S. cerevisiae deletion strains, locus YOL147C, strain pex11, active compounds read low",0.985
same,normalized growth,"S. cerevisiae deletion strains, locus YOR001W, strain rrp6, active compounds read low",1.01
same,normalized growth,"S. cerevisiae deletion strains, locus YOR061W, strain CKA2, active compounds read low",1
same,normalized growth,"S. cerevisiae deletion strains, locus YOR069W, strain VPS5, active compounds read low",0.992
same,normalized growth,"S. cerevisiae deletion strains, locus YOR070C, strain gyp1, active compounds read low",0.998
same,normalized growth,"S. cerevisiae deletion strains, locus YOR080W, strain dia2, active compounds read low",0.974
same,normalized growth,"S. cerevisiae deletion strains, locus YOR083W, strain WHI5, active compounds read low",0.987
same,normalized growth,"S. cerevisiae deletion strains, locus YOR106W, strain vam3, active compounds read low",1.02
same,normalized growth,"S. cerevisiae deletion strains, locus YOR136W, strain idh2, active compounds read low",0.991
same,normalized growth,"S. cerevisiae deletion strains, locus YOR144C, strain elg1, active compounds read low",0.987
same,normalized growth,"S. cerevisiae deletion strains, locus YOR184W, strain ser1, active compounds read low",0.952
same,normalized growth,"S. cerevisiae deletion strains, locus YOR231W, strain MKK1, active compounds read low",0.976
same,normalized growth,"S. cerevisiae deletion strains, locus YOR265W, strain rbl2, active compounds read low",1.01
same,normalized growth,"S. cerevisiae deletion strains, locus YOR270C, strain vph1, active compounds read low",1.01
same,normalized growth,"S. cerevisiae deletion strains, locus YOR290C, strain snf2, active compounds read low",1
same,normalized growth,"S. cerevisiae deletion strains, locus YOR316C, strain cot1, active compounds read low",0.99
same,normalized growth,"S. cerevisiae deletion strains, locus YPL051W, strain arl3, active compounds read low",0.982
same,normalized growth,"S. cerevisiae deletion strains, locus YPL055C, strain LGE1, active compounds read low",0.996
same,normalized growth,"S. cerevisiae deletion strains, locus YPL078C, strain atp4, active compounds read low",1.01
same,normalized growth,"S. cerevisiae deletion strains, locus YPL106C, strain sse1, active compounds read low",0.99
same,normalized growth,"S. cerevisiae deletion strains, locus YPL240C, strain hsp82, active compounds read low",0.995
same,normalized growth,"S. cerevisiae deletion strains, locus YPL241C, strain CIN2, active compounds read low",0.998
same,normalized growth,"S. cerevisiae deletion strains, locus YPL256C, strain CLN2, active compounds read low",0.983
same,normalized growth,"S. cerevisiae deletion strains, locus YPR119W, strain clb2, active compounds read low",0.983
same,normalized growth,"S. cerevisiae deletion strains, locus YPR141C, strain kar3, active compounds read low",0.995
same,normalized growth,"S. cerevisiae deletion strains, locus YPR163C, strain tif3, active compounds read low",0.995
same,normalized growth,"S. cerevisiae deletion strains, locus YPR167C, strain met16, active compounds read low",0.985
same,normalized growth,"S. cerevisiae deletion strains, strain wtn01, active compounds read low",0.982
same,normalized growth,"S. cerevisiae strains, strain wild type, active compounds read low",1.01
